Bioassay records: PubChem, National Center for Advancing Translational Sciences (NCATS)
LDHA inh: LDHA (human) enzyme inhibition; P00338; activity change, % (values are at about 110 or 230 µM); AID 1347041; purified LDHA, NADH/diaphorase-resazurin fluorescence; hits give low values; 480,000 tested, 0.15% active; in the data active means activity change below about -30%; inconclusive means mostly about -25% to -30%;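 further: plate controls were DMSO wells for no effect and wells without enzyme for full effect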
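Human LDH5 at 2 nM final in Tris HCl pH 7.4 with 0.06 mM NADH and 0.2 mM pyruvate, reacted 5 minutes at room temperature. Remaining NADH coupled via diaphorase/resazurin; resorufin fluorescence read at 0 and 20 minutes, normalized to enzyme-free and DMSO wells.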
ALOX12 inh: blocks human arachidonate 12S-lipoxygenase; 580,000 tested, 1.1% active; P18054; purified 12hLO, xylenol orange hydroperoxide absorbance; Potency, µM (top dose mostly 108 µM), without a hit: top-dose activity change, negative = inhibition, usual class: inhibitors; further: potency means the concentration at half of the fitted maximal effect; on the % scale 0 is the no-effect control and ±100 the full control effect
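Purified human 12hLO at 150 nM in 25 mM Hepes, 0.01% Triton X-100, pH 7.0, preincubated 15 min at room temperature with compound. Reaction started with 40 uM arachidonic acid, 30 min at room temperature. Hydroperoxide measured by Fe-xylenol orange, 573/405 nm absorbance ratio.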
ERG-DNA inh: ERG Ets/DNA interaction inhibition; P11308; fluorescence polarization, His-ERG Ets domain / labelled DNA; Potency, µM (series often up to 76.9 µM), for the others: top-dose FP activity, negative = inhibition, usual class: inhibitors; 370,000 tested, 0.028% active; active means well fitted inhibition curve with a large enough effect in the polarisation, with a control signal flat; inconclusive means small, poorly fitted or top-dose-only effect, or effect the other way, or a change in a side signal; inactive means no such curve, though single readings can be large or run the other way; the % refers to the polarisation;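 further: polarization taken with two DNA probes labelled with fluorescein and Texas red; potency means the concentration at half of the fitted maximal effect; % of control where 0% means no effect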
Target sequence (P11308 whole entry, looked up, the tested form may be a part): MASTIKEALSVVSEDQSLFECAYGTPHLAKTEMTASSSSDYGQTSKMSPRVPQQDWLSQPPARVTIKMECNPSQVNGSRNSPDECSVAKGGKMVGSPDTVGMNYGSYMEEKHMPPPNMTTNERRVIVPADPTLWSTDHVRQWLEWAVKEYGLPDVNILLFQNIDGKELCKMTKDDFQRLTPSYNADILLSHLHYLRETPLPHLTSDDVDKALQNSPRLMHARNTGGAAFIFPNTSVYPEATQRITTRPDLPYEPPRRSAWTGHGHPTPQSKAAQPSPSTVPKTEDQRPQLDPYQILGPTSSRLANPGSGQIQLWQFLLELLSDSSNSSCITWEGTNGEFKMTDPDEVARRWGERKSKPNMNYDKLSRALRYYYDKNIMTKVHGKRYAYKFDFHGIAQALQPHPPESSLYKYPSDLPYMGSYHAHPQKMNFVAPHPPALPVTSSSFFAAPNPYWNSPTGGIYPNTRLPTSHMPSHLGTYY
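His-tagged ERG Ets domain (1 uM in the protein solution; 300mM KCl, 50mM Tris-HCl, 1mM EDTA, 1mM DTT, pH 7.5) received compound, then a probe mix of 5 nM fluorescein-DNA and 100nM Texas-615-DNA. Fluorescence polarization was read for both dyes.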
Nrf2 block: inhibitors of Nrf2 signaling; 360,000 tested, 2.1% active; Potency, µM (titrated, usually from 46 µM), for the others: top-dose activity change, negative = inhibition, hits mostly inhibitors; A549 ARE-Fluc reporter, luciferase luminescence, 18-24 h; AID 504444; further: potency means the concentration at half of the fitted maximal effect; on the % scale 0 is the no-effect control and ±100 the full control effect; nearly all actives have a fitted effect of over 60% in size
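Cells were seeded and rested 2 h, then exposed to compounds for 18-24 h. CellTiter-Fluor was read first as a viability measure. BugLite was added 15 min before the final luminescent read of ARE-luciferase activity in A549 cells.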
A549 viability: A549 cytotoxicity, counter-screen for Nrf2 inhibitors. Potency, µM (series often up to 46 µM), for the others: at the highest dose activity change, negative = cytotoxicity, actives largely listed as inhibitors. A549 ARE-Fluc cells, CellTiter-Fluor viability, 18-24 h. 390,000 tested, 0.16% active; further: potency means the concentration at half of the fitted maximal effect; on the % scale 0 is the no-effect control and ±100 the full control effect
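A549 ARE_Fluc cells in 5% FBS OPTI-MEM were exposed to compounds in concentration-response for 18-24 h at 37 deg C. Viability was read by CellTiter-Fluor fluorescence (Ex 405/Em 525) after 30 min, before the luciferase read.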
Nrf2 ARE act: activators of Nrf2 (ARE) signaling; AREc32 ARE-luciferase reporter (MCF7-derived line), luminescence, 24 h; Potency, µM (titrated, usually from 46.1 µM), inactives show at the top dose activation, hits mostly activators; 410,000 tested, 0.31% active; AID 624171; further: potency means the concentration at half of the fitted maximal effect; % of control where 0% means no effect; nearly all actives have a fitted effect of over 65% in size
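Steps: seed AREc32_Fluc cells (1000/well, 5% FBS OPTI-MEM); incubate overnight at 37 deg C; add 23 nL compound; incubate 24 hr; add Steady-Glo; hold 30 min RT; read luminescence.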
An asterisk follows results filed as active; ? = inconclusive; . = not tested or not shown; ! = not confirmed by another sample; [ ] = another dose, or the depositor's remark. Only some compounds are listed: those with a hit (about 2.7% of all), similar ones and a draw of the others. Unless noted, the call rests on the fitted dose curve; in most records, active means well fitted curve in the direction sought with a large enough effect; inconclusive means small, poorly fitted or top-dose-only effect, or another doubt; inactive means no such curve, though single readings can be large; an effect the other way counts as inactive or inconclusive.

SMILES	LDHA inh	ALOX12 inh	ERG-DNA inh	Nrf2 block	A549 viability	Nrf2 ARE act
Cn1c(=O)c(=O)n(C)c2cc(N3CCOCC3)c(NS(=O)(=O)c3ccc(F)c(Cl)c3)cc21	1	?	-1%	-2%	4%	0%
COC(=O)c1c(C)[nH]c(C(=O)Cn2nnc(-c3ccc(C(C)C)cc3)n2)c1C	-3	-2%	.	.	.	.
CCCN(CCC)C(=O)Cn1nnc2sc(-c3ccccc3)cc2c1=O	0	?	-4%	4%	0%	?
Cc1c(OCC(F)(F)F)ccnc1CS(=O)c1nc2ccccc2[nH]1 (configuration not stated)	-14	12µM*!	-4%	1%	0%	8%
CCN1C(=O)COc2ccc(-c3nc(NC(=O)c4cccnc4)sc3C)cc21	-2	?	.	.	.	.
Oc1c(C=Nc2cccnc2)sc2ccccc12	-2	0%	6%	16%	-13%	11%
Cc1ccsc1/C=N/NC(=O)C1CC1	11	?	.	.	.	.
CCCCN(CCCC)Cc1cc(=O)oc2ccc3ccccc3c12	5	35µM*	.	.	.	-1%
Cc1ccc(OCc2ccc(C(=O)NCc3cccnc3)cc2)cc1C	1	-2%	2%	23µM*	-18%	3%
O=C(Cc1n[nH]c(=O)c2ccccc12)Nc1cccc(S(=O)(=O)Nc2cccc(Cl)c2)c1	8	?	.	.	.	.
CCOc1cccc(C(=O)NC(=S)Nc2cccc(NC(=O)c3ccccc3Cl)c2)c1	0	11µM*	9%	-16%	-6%	-1%
COc1ccccc1/C=C/C(=O)c1c2c(c(C)[nH]c1=O)CCCC2	8	1%	2%	16µM*	?	18%
COc1ccc(S(=O)(=O)N2CCC(N3CCCC3)CC2)cc1	-16	?	-1%	-7%	1%	0%
O=C(NCCSCc1ccsc1)C1CCC1	-4	?	.	.	.	.
O=c1c(C(F)(F)F)nc2ccccc2n1CC(O)COCc1ccccc1 (configuration not stated)	6	-27%	.	.	.	.
O=C1/C(=C/C=C/c2ccco2)SC(=S)N1c1ccc(O)cc1	1	-16%	48%	6%	-8%	10µM*
CC(C)Cc1ccc(CN2CCCC(NC(=O)c3ccoc3)C2)cc1 (configuration not stated)	-1	-30%	-8%	-10%	-11%	1%
O=C(N=Nc1c(O)[nH]c2ccc(Br)cc12)c1ccco1	1	-12%	.	.	.	5µM*
CCOC(=O)c1c(NC(=O)COc2ccc(OC)cc2)sc(C(=O)N(CC)CC)c1C	2	-11%	4%	23µM*	-22%	-1%
Cc1ccc(/C=C/C(=O)c2cc3ccccc3oc2=O)cc1	3	?	.	.	.	.
Cc1cccc(C)c1OCC(=O)Nc1cccc(S(=O)(=O)N2CCCC2)c1	2	1%	-2%	15µM*	-13%	0%
O=C(Nc1nnc(-c2ccc(F)cc2)o1)c1ccc(S(=O)(=O)N2CCOCC2)cc1	3	.	-11%	9.2µM*	-19%	2%
CCOC(=O)c1cnc(NC2CCCC2)c2ccccc12	3	-8%	.	.	.	.
Cc1cc(C(=O)Nc2ccc(Br)cc2)cs1	-4	7%	8%	?	1%	11µM*
Cc1ccc(S(=O)(=O)NNc2c3ccccc3nc3ccc(Cl)cc23)cc1	-1	25µM*	.	.	.	8%
